# Measured values as given in PMC11062922 (Nature Chemical Biology, 2023).
# Where two headings read alike, the source gives them in different places.
# Test system: PRKD3
# Conditions: read-out: apparent Kd, n = 1
substance,measurement,setting,value
Lestaurtinib,potency estimated from few doses,"compound concentrations:100 nM and 1000 nM (sheet 'Lestaurtinib' of Supplementary Table 1),run:Lestaurtinib_02438_R1,Plate:MR008",0.0842 µM
same,potency estimated from few doses,"compound concentrations:100 nM and 1000 nM (sheet 'Lestaurtinib' of Supplementary Table 1),run:Lestaurtinib_02438_R2,Plate:MR008",0.0516 µM
same,potency estimated from few doses,"compound concentrations:100 nM and 1000 nM (sheet 'Lestaurtinib' of Supplementary Table 1),run:Lestaurtinib_02438_R3,Plate:MR008",0.0825 µM
same,potency estimated from few doses,"compound concentrations:100 nM and 1000 nM (sheet 'Lestaurtinib' of Supplementary Table 1),run:Lestaurtinib_02443_R1,Plate:MR009",0.0917 µM
same,potency estimated from few doses,"compound concentrations:100 nM and 1000 nM (sheet 'Lestaurtinib' of Supplementary Table 1),run:Lestaurtinib_02473_R1,Plate:MR010",0.0777 µM
same,potency estimated from few doses,"compound concentrations:100 nM and 1000 nM (sheet 'Lestaurtinib' of Supplementary Table 1),run:Lestaurtinib_02473_R3,Plate:MR010",0.0797 µM
same,potency estimated from few doses,"compound concentrations:100 nM and 1000 nM (sheet 'Lestaurtinib' of Supplementary Table 1),run:Lestaurtinib_02482_R1,Plate:MR011",0.0952 µM
same,potency estimated from few doses,"compound concentrations:100 nM and 1000 nM (sheet 'Lestaurtinib' of Supplementary Table 1),run:Lestaurtinib_02482_R3,Plate:MR011",0.132 µM
same,potency estimated from few doses,"compound concentrations:100 nM and 1000 nM (sheet 'Lestaurtinib' of Supplementary Table 1),run:Lestaurtinib_02487_R1,Plate:MR012",0.0909 µM
same,potency estimated from few doses,"compound concentrations:100 nM and 1000 nM (sheet 'Lestaurtinib' of Supplementary Table 1),run:Lestaurtinib_02487_R2,Plate:MR012",0.0849 µM
same,potency estimated from few doses,"compound concentrations:100 nM and 1000 nM (sheet 'Lestaurtinib' of Supplementary Table 1),run:Lestaurtinib_02487_R3,Plate:MR012",0.0941 µM
same,potency estimated from few doses,"compound concentrations:100 nM and 1000 nM (sheet 'Lestaurtinib' of Supplementary Table 1),run:Lestaurtinib_02496_R2,Plate:MR013",0.079 µM
same,potency estimated from few doses,"compound concentrations:100 nM and 1000 nM (sheet 'Lestaurtinib' of Supplementary Table 1),run:Lestaurtinib_02496_R3,Plate:MR013",0.0794 µM
same,potency estimated from few doses,"compound concentrations:100 nM and 1000 nM (sheet 'Lestaurtinib' of Supplementary Table 1),run:Lestaurtinib_02566_R2,Plate:MR014",0.0577 µM
same,potency estimated from few doses,"compound concentrations:100 nM and 1000 nM (sheet 'Lestaurtinib' of Supplementary Table 1),run:Lestaurtinib_02566_R3,Plate:MR014",0.0529 µM
same,potency estimated from few doses,"compound concentrations:100 nM and 1000 nM (sheet 'Lestaurtinib' of Supplementary Table 1),run:Lestaurtinib_02572_R1,Plate:MR015",0.0459 µM
same,potency estimated from few doses,"compound concentrations:100 nM and 1000 nM (sheet 'Lestaurtinib' of Supplementary Table 1),run:Lestaurtinib_02577_R1,Plate:MR016",0.1 µM
same,potency estimated from few doses,"compound concentrations:100 nM and 1000 nM (sheet 'Lestaurtinib' of Supplementary Table 1),run:Lestaurtinib_02577_R2,Plate:MR016",0.0876 µM
same,potency estimated from few doses,"compound concentrations:100 nM and 1000 nM (sheet 'Lestaurtinib' of Supplementary Table 1),run:Lestaurtinib_02577_R3,Plate:MR016",0.0592 µM
same,potency estimated from few doses,"compound concentrations:100 nM and 1000 nM (sheet 'Lestaurtinib' of Supplementary Table 1),run:Lestaurtinib_02584_R1,Plate:MR017",0.0951 µM
same,potency estimated from few doses,"compound concentrations:100 nM and 1000 nM (sheet 'Lestaurtinib' of Supplementary Table 1),run:Lestaurtinib_02584_R2,Plate:MR017",0.1 µM
same,potency estimated from few doses,"compound concentrations:100 nM and 1000 nM (sheet 'Lestaurtinib' of Supplementary Table 1),run:Lestaurtinib_02584_R3,Plate:MR017",0.113 µM
same,potency estimated from few doses,"compound concentrations:100 nM and 1000 nM (sheet 'Lestaurtinib' of Supplementary Table 1),run:Lestaurtinib_02601_R2,Plate:MR018",0.0712 µM
same,potency estimated from few doses,"compound concentrations:100 nM and 1000 nM (sheet 'Lestaurtinib' of Supplementary Table 1),run:Lestaurtinib_02601_R3,Plate:MR018",0.0771 µM
same,potency estimated from few doses,"compound concentrations:100 nM and 1000 nM (sheet 'Lestaurtinib' of Supplementary Table 1),run:Lestaurtinib_02606_R1,Plate:MR019",0.0694 µM
same,potency estimated from few doses,"compound concentrations:100 nM and 1000 nM (sheet 'Lestaurtinib' of Supplementary Table 1),run:Lestaurtinib_02606_R2,Plate:MR019",0.13 µM
same,potency estimated from few doses,"compound concentrations:100 nM and 1000 nM (sheet 'Lestaurtinib' of Supplementary Table 1),run:Lestaurtinib_02606_R3,Plate:MR019",0.13 µM
same,potency estimated from few doses,"compound concentrations:100 nM and 1000 nM (sheet 'Lestaurtinib' of Supplementary Table 1),run:Lestaurtinib_02624_R1,Plate:MR020",0.0674 µM
same,potency estimated from few doses,"compound concentrations:100 nM and 1000 nM (sheet 'Lestaurtinib' of Supplementary Table 1),run:Lestaurtinib_02624_R2,Plate:MR020",0.0904 µM
same,potency estimated from few doses,"compound concentrations:100 nM and 1000 nM (sheet 'Lestaurtinib' of Supplementary Table 1),run:Lestaurtinib_02624_R3,Plate:MR020",0.0798 µM
same,potency estimated from few doses,"compound concentrations:100 nM and 1000 nM (sheet 'Lestaurtinib' of Supplementary Table 1),run:Lestaurtinib_02724_R1,Plate:MR021",0.0561 µM
same,potency estimated from few doses,"compound concentrations:100 nM and 1000 nM (sheet 'Lestaurtinib' of Supplementary Table 1),run:Lestaurtinib_02724_R2,Plate:MR021",0.0711 µM
same,potency estimated from few doses,"compound concentrations:100 nM and 1000 nM (sheet 'Lestaurtinib' of Supplementary Table 1),run:Lestaurtinib_02724_R3,Plate:MR021",0.0597 µM
same,potency estimated from few doses,"compound concentrations:100 nM and 1000 nM (sheet 'Lestaurtinib' of Supplementary Table 1),run:Lestaurtinib_02741_R1,Plate:MR023",0.0882 µM
same,potency estimated from few doses,"compound concentrations:100 nM and 1000 nM (sheet 'Lestaurtinib' of Supplementary Table 1),run:Lestaurtinib_02741_R2,Plate:MR023",0.0563 µM
same,potency estimated from few doses,"compound concentrations:100 nM and 1000 nM (sheet 'Lestaurtinib' of Supplementary Table 1),run:Lestaurtinib_02741_R3,Plate:MR023",0.0884 µM
same,potency estimated from few doses,"compound concentrations:100 nM and 1000 nM (sheet 'Lestaurtinib' of Supplementary Table 1),run:Lestaurtinib_02748_R1,Plate:MR024",0.086 µM
same,potency estimated from few doses,"compound concentrations:100 nM and 1000 nM (sheet 'Lestaurtinib' of Supplementary Table 1),run:Lestaurtinib_02748_R3,Plate:MR024",0.098 µM
same,potency estimated from few doses,"compound concentrations:100 nM and 1000 nM (sheet 'Lestaurtinib' of Supplementary Table 1),run:Lestaurtinib_02752_R1,Plate:MR025",0.0929 µM
same,potency estimated from few doses,"compound concentrations:100 nM and 1000 nM (sheet 'Lestaurtinib' of Supplementary Table 1),run:Lestaurtinib_02752_R3,Plate:MR025",0.0993 µM
same,potency estimated from few doses,"compound concentrations:100 nM and 1000 nM (sheet 'Lestaurtinib' of Supplementary Table 1),run:Lestaurtinib_02765_R3,Plate:MR026",0.0824 µM
same,potency estimated from few doses,"compound concentrations:100 nM and 1000 nM (sheet 'Lestaurtinib' of Supplementary Table 1),run:Lestaurtinib_02766_R1,Plate:MR027",0.0992 µM
